Where “and” joins values, the source holds several entries; their conditions need not be identical. Identical values can stand only once. Records with an inconclusive call do not appear. Calls of active or inactive are those of the source. How the source made its calls, unless noted: active means hit-call score of the fitted dose curve at least 0.9, where 1 is the maximum; inactive means score below 0.9. Peptide text beside a SMILES is read from it.
How the values were obtained:
[1] = read-out: Interleukin 17F (IL17F), IL17F (gene 112744); assay: BSK_BT_xIL17F: BioMAP Diversity Plus: BT Assay for Interleukin 17F (IL17F) Biomarker Activity (AID 2284243); conditions: primary human B cells with PBMC
Procedure, shortened: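 B cell/PBMC co-culture (human primary), 24 h compound exposure; sIL-17F by Luminex xMAP; gain-of-signal fit vs DMSO baseline.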

[2] = read-out: Actin alpha 1 (ACTA1), ACTA1 (gene 58); assay: BSK_MyoF_ACTA1: BioMAP Diversity Plus: MyoF Assay for Actin alpha 1 (ACTA1) Biomarker Activity (AID 2284244); conditions: primary human lung fibroblasts
Procedure, shortened: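 Lung fibroblasts, human primary, 24 h compound exposure → a-SMA ELISA. Positive-direction fit vs DMSO control.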

[3] = read-out: Interleukin 2 (IL2), IL2 (gene 3558); assay: BSK_BT_xIL2: BioMAP Diversity Plus: BT Assay for Interleukin 2 (IL2) Biomarker Activity (AID 2284245); conditions: primary human B cells with PBMC
Procedure, shortened: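 B cell + PBMC co-culture (human primary), compound added, 24 h incubation; secreted IL-2 measured multiplexed on Luminex xMAP; gain-of-signal fit vs DMSO.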

[4] = read-out: Collagen IV, COL4A1 (gene 1282); assay: BSK_MyoF_CollagenIV: BioMAP Diversity Plus: MyoF Assay for Collagen IV Biomarker Activity (AID 2284247); conditions: primary human lung fibroblasts
Procedure, shortened: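 Steps: dose human lung fibroblasts; culture 24 h; quantify Collagen IV by ELISA; fit increase versus DMSO control. Parallel SRB total-protein staining (0.1% SRB after 10% TCA fixation, 560 nm) tracks overt cytotoxicity.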

[5] = CCTE_Mundy_HCI_hNP1_CellTiter: CCTE's Cell Titer-Glo 2 Assay in human neuroprogenitor cells for Viability, Mundy Lab (AID 2284241; active means hit-call score of the fitted dose curve at least 0.9, where 1 is the maximum)
Procedure, shortened: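 Measures ATP content in human neural progenitors derived from WA09 embryonic cells. Read-out at 26.5 hours after dosing, with DMSO serving as the negative control and baseline.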

[6] = read-out: Basic fibroblast growth factor (bFGF), FGF2 (gene 2247); assay: BSK_MyoF_bFGF: BioMAP Diversity Plus: MyoF Assay for Basic fibroblast growth factor (bFGF) Biomarker Activity (AID 2284246); conditions: primary human lung fibroblasts
Procedure, shortened: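 ELISA-measured bFGF level serves as the read-out, taken 24 h after chemical dosing of human lung fibroblasts. Values represent signal gain over the DMSO negative control.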

[7] = read-out: Monokine induced gamma interferon (MIG), CXCL9 (gene 4283); assay: BSK_KF3CT_MIG: BioMAP Diversity Plus: KF3CT Assay for Monokine induced gamma interferon (MIG) Biomarker Activity (AID 2284248); conditions: primary human keratinocytes with fibroblasts
Description: BSK_KF3CT is a cell-based, multiplexed-readout assay that uses keratinocytes and foreskin fibroblasts, a human skin primary cell co-culture, with measurements taken at 24 hours after chemical dosing in a 96-well plate.BSK_KF3CT_MIG is an assay component measured in the BSK_KF3CT assay. It measures MIG antibody related to regulation of gene expression using ELISA technology.Data from the assay component BSK_KF3CT_MIG was analyzed at the endpoint, BSK_KF3CT_MIG, in the positive analysis fitting direction relative to DMSO as the negative control and baseline of activity. Using a type of binding reporter, gain or loss-of-signal activity can be used to understand protein changes. To generalize the intended target to other relatable targets, this assay endpoint is annotated to the 'cytokine' intended target family, where the subfamily is 'chemotactic factor'.
The levels of cell surface (or secreted, indicated by the prefix "s") biomarker endpoints were measured by ELISA. Overt cytotoxicity to cells in confluent adherent cultures (all systems other than the BT system) was assessed by measuring total protein levels using sulforhodamine B (SRB) staining in parallel cultures at the time of biomarker measurements, indicated as SRB endpoints. For proliferation assays for adherent cell types, individual cell types are cultured at sub-confluence and relative cell numbers quantified by SRB staining at time points optimized for each system (48 h: 3C and CASM3C systems; 72 h: BT and HDF3CGF systems; 96 h: SAg system). SRB was performed by staining cells with 0.1% SRB after fixation with 10% TCA and reading wells at 560 nm.Viability and proliferation of PBMC (T cells) was quantified by Alamar Blue reduction for the SAg and BT systems. For PBMC viability (referred to as PBMC Cytotoxicity within the assay endpoint names), cells were plated (75,000/well in a 96-well plate) and then chemical samples added for 1 h before addition of activators, SEB and TSST-1 (20 ng/mL final concentration each). Cells were incubated for 90 h. Then, Alamar Blue (20 uL/well) (Invitrogen, Cat DAL1100) was added for 6 h, and the plates were read with a fluorescence microplate reader at 546/580 nm (excitation/emission). For PBMC proliferation, cells were plated and activated as above but incubated for only 16 h prior to addition of Alamar Blue. Plates were read after 6 h.

[8] = read-out: Vascular cell adhesion molecule 1 (VCAM1), VCAM1 (gene 7412); assay: BSK_BF4T_VCAM1: BioMAP Diversity Plus: BF4T Assay for Vascular cell adhesion molecule 1 (VCAM1) Biomarker Activity (AID 2284249); conditions: primary human bronchial epithelial cells with fibroblasts
Procedure, shortened: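 Human bronchial epithelial cell and dermal fibroblast co-culture exposed 24 h. VCAM-1 measured by ELISA; parallel SRB total-protein staining for cytotoxicity. Fitted in positive direction relative to DMSO.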

[9] = read-out: Collagen I, COL1A1 (gene 1277); assay: BSK_hDFCGF_CollagenI: BioMAP Diversity Plus: hDFCGF Assay for Collagen I Biomarker Activity (AID 2284250); conditions: primary human foreskin fibroblasts
Procedure, shortened: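 Human skin primary fibroblasts dosed with test chemical, harvested at 24 h, Collagen I quantified by ELISA; parallel SRB staining (0.1% SRB after 10% TCA fixation, 560 nm) tracked cytotoxicity.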

[10] = CCTE_Mundy_HCI_Cortical_Synap_Neur_Matur_NeuronCount: CCTE's Synaptogenesis and Neurite Maturation Assay in rat cortical cells for Neuron Count, Mundy Lab (AID 2284242; active means hit-call score of the fitted dose curve at least 0.9, where 1 is the maximum)
Procedure, shortened: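 Neuron number was scored by automated high-content imaging of Hoechst- and MAP2-labelled rat primary cortical cells. Glial growth was arrested with AraC at DIV 5, compounds were applied from DIV 7, and cultures ended at DIV 12.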

Measured: AC50

CCCCCCCCCCCC(C)=O
inactive: [1] | [2] | [3] | [4]

Cc1c(C(=O)c2c[nH]n(C)c2=O)ccc(S(C)(=O)=O)c1C1=NOCC1
inactive: [5]

CCCCCCCO
inactive: [1] | [2] | [3] | [6] | [4]

CCC1(C)C(=O)N(Cl)C(=O)N1Cl (configuration not stated)
inactive: [1] | [2] | [3] | [4]

CCOC(=O)C1=NOC(c2ccccc2)(c2ccccc2)C1
inactive: [1] | [2] | [3] | [6] | [4]

COC(OC)(C(=O)c1ccccc1)c1ccccc1
inactive: [1] | [2] | [3] | [6] | [4]

C=CC(=O)OCCCCCCOC(=O)C=C
active: [1] 9.47 µM | [2] 20 µM | [3] 9.78 µM | [6] 34.7 µM | [4] 3.31 µM

CC(C)CCCCCOC(=O)CS
inactive: [1] | [2] | [3] | [6] | [4]

Cc1c(O)cccc1O
inactive: [1] | [2] | [3] | [4]

CCN1CN(CC)CN(CC)C1
inactive: [1] | [2] | [3] | [4]

Clc1cc(Cl)c(Cl)c(Cl)c1Cl
inactive: [1] | [2] | [3] | [4]

COc1ccc(C(=O)c2ccccc2)c(O)c1
inactive: [1] | [2] | [3] | [4]

c1ccc2c(c1)[nH]c1ccccc12
inactive: [1] | [2] | [3] | [4]

COC(=O)[C@H](Cc1ccccc1)NC(=O)[C@@H](N)CC(=O)O (H-Asp-Phe-OMe)
inactive: [5]

CC=C(C)C=CC=C(C)C
inactive: [2]
active: [1] 24.9 µM | [3] 28.5 µM | [4] 0.016 µM

CC(c1cc(C(C)(C)C)cc(C(C)(C)C)c1O)c1cc(C(C)(C)C)cc(C(C)(C)C)c1O
active: [1] 18.1 µM | [3] 20 µM
inactive: [2] | [4]

CC/C=C\C/C=C\C/C=C\CCCCCCCC(=O)OC
active: [1] 15.2 µM | [2] 6.98 µM | [3] 27.5 µM | [4] 20 µM

Fc1ccc(Br)cc1
inactive: [1] | [2] | [3] | [6] | [4]

Nc1cccc(N)n1
inactive: [1] | [2] | [3] | [4]

O=C(O)C(F)(F)C(F)(F)C(F)(F)C(F)(F)C(=O)O
not listed: [6] | [10]
inactive: all other assays above

CC/C=C\CCOC(=O)c1ccccc1O
inactive: [3]
active: [1] 20 µM | [2] 30.7 µM | [4] 33.2 µM

O=C1CCCCCCCCCCC1
inactive: [1] | [2] | [3] | [4]

CCCCNS(=O)(=O)c1ccccc1
inactive: [5] | [10]

CC1=CC=C(C(C)C)CC1
inactive: [1] | [2] | [3] | [4]

C=CC(=O)NC(C)(C)C
inactive: [1] | [2] | [3] | [6] | [4]

CCNc1nc(NC(C)(C)C)nc(OC)n1
inactive: [1] | [2] | [3] | [6] | [4]

COc1ccc(C(=O)/C(Br)=C\C(=O)O)cc1
inactive: [6] | [4]
active: [1] 26.5 µM and 30.2 µM | [2] 28 µM and 30.3 µM | [3] 23.2 µM and 20 µM

O=C(Oc1ccccc1)c1ccccc1C(=O)Oc1ccccc1
active: [2] 30.2 µM
inactive: [1] | [3] | [4]

Reference: PubChem BioAssay (EPA / NIEHS)
